Data from PubChem BioAssay.
Calls of active or inactive are those of the source.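 How the source made its calls: active means z-score of at least 1.8 in each of two replicates, scored against plate mean and spread of sample wells; inactive means the rest.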

Assay: galactose survival enhancers in mitochondrial complex I cybrids – cell-based, galactose medium, ATP luminescence, primary screen (AID 1645843);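 further: positive z means more ATP and so rescue of galactose-driven cybrid death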
Conditions: complex I mutant cybrid cells, 72 h, hits give high values

Compound	z-score
Cc1ccccc1C1CCCN(C(=O)CCC(C)C)C1 (centres undefined)	-0.255 (inactive)
CC(C)c1cc(C(=O)N2CCCC(c3ccc(Cl)cc3)C2)on1 (centres undefined)	0.165 (inactive)
CCn1ncc2[nH]c(-c3c(OC)ccc4ccccc34)nc21	0.04 (inactive)
Cc1cccc(CN(C)Cc2ccc(-c3nc(C(F)(F)F)c(C)c(=O)[nH]3)cc2)n1	0.78 (inactive)
Cc1ccc2c(C(=O)N3CCCC(C#N)C3)cc(-c3cnn(C(C)C)c3)nc2c1 (centres undefined)	-0.52 (inactive)
O=C(Nc1cccc(-c2cscn2)c1)c1ccc2nccnc2c1	-0.95 (inactive)
CC(CCCC(C)(C)O)CCN1CCC(N(C)CCO)CC1 (centres undefined)	-0.505 (inactive)
CN1CCN(C(=O)c2ccc3c(c2)CCO3)CC1=O	0.07 (inactive)
Cc1cccc2c(C(=O)N(C)C(C)C)cc(-c3cnn(C(C)C)c3)nc12	2.17 (active)
O=C1NCCN(C(=O)c2ccc(Cl)cc2)C1Cc1ccccc1 (centres undefined)	0.59 (inactive)
Cc1ccc(NC(=O)c2csc(Cc3ccccc3)n2)cn1	-1.08 (inactive)
Cc1ccc(C(=O)NCC2CCCN(C(=O)C3CC3)C2)cn1 (centres undefined)	-0.52 (inactive)
Cc1nn(C)c(C)c1-c1ccnc(N(C)Cc2cnn(C(C)C)c2)n1	0.67 (inactive)
CC(C)C1C(=O)N(C)CCN1C(=O)Nc1nc(-c2ccccc2)ns1 (centres undefined)	-0.345 (inactive)
O=C1NCCN(C(=O)c2ccc(Cl)c(F)c2)C1Cc1ccccc1 (centres undefined)	-0.565 (inactive)
COc1cccc(CN2CCN(C(=O)c3cc4cc(OC)ccc4[nH]3)CC2=O)c1	-0.41 (inactive)
CCCCC(CO)NC(C)CCc1ccc(O)cc1 (centres undefined)	-0.565 (inactive)
Cc1c(C(F)(F)F)nc(-c2ccc(CN3CCN(C)C(=O)C3)cc2)[nH]c1=O	-0.5 (inactive)
CCN1CCCC(C(=O)N2CCC(n3cc(C(C)(C)C)nn3)CC2)C1 (centres undefined)	0.15 (inactive)
CC(CCN1CCC(n2cc(CO)nn2)CC1)CC(C)(C)C (centres undefined)	-0.48 (inactive)
Cn1ncc(NC(=O)CCc2cn3ccccc3n2)n1	0.67 (inactive)
CCCc1noc(CN(C)C(=O)CCc2ccc(C)c(C)c2)n1	-0.575 (inactive)
CCCCc1cc(=O)[nH]c(-c2ccc(CN(C)CCOC)cc2)n1	-0.415 (inactive)
COc1cc(C)ccc1C(=O)N1CCC(Cn2cc(C3CC3)nn2)CC1	-0.52 (inactive)
